Screens deposited in PubChem BioAssay by several laboratories.
Sampled rows, rich in hits. Any-hit rate of the full collection: about 1%.
TNAP act DEA = human TNAP activation, intermediate phosphate acceptor; P05186; purified TNAP, CDP-star luminescence, 100 mM DEA, 30 min; stronger effect = higher value; scale: 0 levamisole-inhibited, 1 vehicle-only enzyme; activation factor at 20 µM; 64,000 tested, under 10 active; AID 813;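 active = activation factor of at least 2 at 20 µM, relative to controls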
BAP1 block = blocks human BAP1 ubiquitin-AMC hydrolysis; actives 0.48% (n = 72,000); recombinant BAP1, Ub-AMC hydrolysis fluorescence kinetic; stronger effect = lower value; AID 436; Q92560; calls only at 20 µM;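 active = activity remaining at or below 50% of control, provided the compound also passes the data quality filters; inactive = the rest, including low values that fail the filters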
E coli RNAP = inhibitors of Escherichia coli RNA polymerase | P0A8V2 | AID 559 | actives 0.2% (n = 62,000) | inhibition, %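 (tested at 10 µM)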 | E. coli RNA polymerase, fluorescence transcription assay; in the data active = inhibition above about 20%
DUSP1 inh = human dual specificity phosphatase 1 inhibition. P28562. recombinant MKP-1, OMFP hydrolysis fluorescence. inhibition, %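 (compounds tested at a single concentration somewhere between 10 and 100 µM)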. actives 0.15% (n = 65,000);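 active = inhibition above about 50%, limit read from the data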
Cdc25B block = human M-phase inducer phosphatase 2 inhibition; P30305; recombinant Cdc25B, OMFP fluorescence Ex485/Em525; inhibition, %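 (compounds tested at 10 µM final in the well)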; actives 0.1% (n = 65,000); in the data active = inhibition above about 50%
HePTP inhibitor = human HePTP phosphatase inhibition; AID 521; P35236; recombinant HePTP phosphatase activity, OD absorbance; inhibition, % at 20 µM; actives 0.64% (n = 110,000); in the data active = inhibition above about 50%
Numbers stand for hits; 0 = inactive; - = no result shown; + = active, no number.

SMILES | TNAP act DEA | BAP1 block | E coli RNAP | DUSP1 inh | Cdc25B block | HePTP inhibitor
CC(=O)/C(C1=C(C(C)(C)C)C(=O)C(=O)C(C(C)(C)C)=C1)=C(/C)O | - | - | - | - | - | 0
CCNc1ccc2noc3c2c1C(=O)c1ccccc1-3 | - | - | - | - | - | 0
O=C(O)/C=C/c1ccc(O)c(O)c1 | 0 | 0 | 21 | 0 | 0 | 0
COc1ccc(OC)c(NC(=O)COc2ccc(S(=O)(=O)NC(C)C)cc2)c1 | 0 | 0 | 21 | 0 | 0 | 0
CC(C(=O)NN)C1=NC(C)(C)Cc2ccccc21 (stereo not drawn) | - | - | - | - | - | 54
Cc1nc2c(C(=O)NCc3ccc4c(c3)OCO4)c[nH]n2c(=O)c1Cl | 0 | 0 | 0 | 0 | 0 | 0
COc1ccc(/C=C/C(=O)Nc2ccc3nn(-c4ccc(F)cc4)nc3c2)cc1 | - | - | - | - | - | 57
CCN(CC)CCCOc1cccc(Cl)c1 | - | - | - | - | - | 0
CCOC(=O)C1=C(N)OC(C)=C(C(=O)OC)C1c1cccnc1 (stereo not drawn) | - | - | - | - | - | 0
CC(C)CC(=O)N1CCN(Cc2cccc(Oc3ccccc3)c2)CC1 | - | - | - | - | - | 0
CC(=O)c1ccc(NC2=NC(C)(C)Cc3ccccc32)cc1 | - | - | - | - | - | 0
COC(=O)c1c(C)oc2ccc(OC(=O)c3ccc(Cl)cc3)cc12 | - | - | - | - | - | 0
C=CCn1c2ccccc2c2nnc(SCC(=O)N=C3NC(=O)CS3)nc21 | - | - | - | - | - | 56
Cc1ccc(-n2c(CNc3ccc(F)cc3)nnc2SCC(=O)NCc2ccco2)cc1 | 0 | 0 | 0 | 0 | 0 | 0
O=C(NCCCn1ccnc1)C(O)(c1ccccc1)c1ccccc1 | - | - | - | - | - | 56
COCCN1C(=O)C(O)=C(C(C)=O)C1c1ccc(OC)c(OC)c1 (stereo not drawn) | 0 | 0 | 24 | 0 | 0 | 0
O=C(Nc1ccccc1)c1cccnc1N1CCOCC1 | 0 | 0 | 0 | 0 | 53 | 0
CCCCCCCCCCCCCCC[C@H](O)[C@H](N)CO | - | + | - | - | - | -
O=C(CCN1C(=O)/C(=C\c2cccs2)SC1=S)Nc1cccc(C(=O)O)c1 | - | - | - | - | - | 93
CC(C)Oc1ccccc1NC(=O)c1ccccc1SCc1ccc(F)cc1 | - | - | - | - | - | 92
O=C(C[n+]1cccc2ccccc21)c1cc2ccccc2oc1=O | - | - | - | - | - | 0
CCC1=NN(C(=O)c2cccc(O)c2)C(O)(c2ccncc2)C1 (stereo not drawn) | - | - | - | - | - | 0
NNc1cc(-c2ccccc2O)nc(-c2ccccc2)n1 | - | - | - | - | - | 0
COC(=O)c1c(C)oc2ccc(OC(=O)c3ccc(Br)cc3)cc12 | - | - | - | - | - | 104
O=C(COc1ccccc1)Nc1cccc(-c2nnc(-c3ccccc3)o2)c1 | 0 | + | 0 | 0 | 0 | 0
SMILES | TNAP act DEA | BAP1 block | E coli RNAP | DUSP1 inh | Cdc25B block | HePTP inhibitor
CCOC(=O)c1cc(-c2ccc(Cl)cc2)nc2ccccc12 | - | - | - | - | - | 0
Cc1ccc(-n2c(CNc3ccc(F)cc3)nnc2SCC(=O)N2CCCC2)cc1 | 0 | 0 | 36 | 0 | 0 | 0
CC1=C(C#N)c2nc(N)c(C#N)c(C)c2/C1=C/c1ccc(-c2cccc(C(=O)O)c2)o1 | - | - | - | - | - | 103
O=C(CSc1nnc(CNc2ccc(Cl)cc2)o1)Nc1nc2c(s1)CCCC2 | 0 | 0 | 23 | 0 | 0 | 0
COc1ccccc1OCC(=O)Nc1ccc(S(=O)(=O)Nc2nc(C)cc(C)n2)cc1 | 0 | 0 | 21 | 0 | 0 | 0
O=[N+]([O-])c1cccc(CN2CCN(S(=O)(=O)c3ccccc3)CC2)c1 | - | - | - | - | - | 0
O=C1NC(=S)S/C1=C/c1ccc(Sc2ccccc2)o1 | - | - | - | - | - | 87
O=C(COc1ccc(I)cc1)Nc1ccc2c(c1)oc1ccccc12 | - | - | - | - | - | 102
O=C(Nc1ccccc1)NC1CCCCC1 | - | - | - | - | - | 89
Cc1nn(-c2ccccc2)c(C)c1C(=O)OCC(=O)c1c(N)n(CC(C)C)c(=O)n(C)c1=O | 0 | 0 | 0 | 0 | 0 | 0
COc1ccc(CNC(=O)COc2ccc(S(=O)(=O)NC(C)C)cc2)cc1 | 0 | 0 | 0 | 0 | 0 | 0
O=C(CN1C(=O)/C(=C/c2ccccc2Cl)SC1=S)Nc1ccc(C(=O)O)cc1 | - | - | - | - | - | 96
CC(=O)Oc1ccc(NC(=O)CC2SC(N)=NC2=O)cc1 (stereo not drawn) | - | - | - | - | - | 0
COc1ccc(CN2CC(C(=O)NCCCN3CCOCC3)CC2=O)cc1 (stereo not drawn) | 0 | 0 | 0 | 0 | 65 | 0
Cc1cccc(C(=O)Nc2ccc3nn(-c4ccc(F)cc4)nc3c2)c1 | - | - | - | - | - | 0
CCc1cccc(NC(=O)Cc2ccccc2)c1 | - | - | - | - | - | 102
O=C(O)CCCCCCCCCCN1C(=O)/C(=C/c2cccc(Br)c2)SC1=S | - | - | - | - | - | 102
O=C(O)CCCN1C(=O)/C(=C/c2cccc(Br)c2)SC1=S | - | - | - | - | - | 0
C=CCn1c2ccccc2c2nnc(SC)nc21 | - | - | - | - | - | 0
COc1ccc(CN2CC(C(=O)NCCCN3CCCCCC3)CC2=O)cc1 (stereo not drawn) | 0 | 0 | 0 | 0 | 0 | 0
CC(=O)CC1C(C#N)=C(N(C)C)N(c2ccc([N+](=O)[O-])cc2)c2c1n(C)c1ccccc21 (stereo not drawn) | - | - | - | - | - | 0
Cc1cc(NC(=O)CCCOc2ccc(Cl)cc2Cl)no1 | - | 0 | - | 0 | 64 | 0
O=[N+]([O-])c1cccc(CN2CCN(S(=O)(=O)c3ccc(Cl)cc3)CC2)c1 | - | - | - | - | - | 102
CC(=O)Nc1ccc(C(=O)Nc2ccc(Br)cc2C)cc1 | - | - | - | - | - | 0
COc1ccc(/C=C(\NC(=O)c2ccccc2)C(=O)Nc2ccc(C)cc2)cc1OC | - | - | - | - | - | 0
SMILES | TNAP act DEA | BAP1 block | E coli RNAP | DUSP1 inh | Cdc25B block | HePTP inhibitor
Cc1cc(Cl)cc2c1NC(=O)[C@]21[C@@H]2C(=O)N(Cc3ccccc3)C(=O)[C@@H]2[C@@H]2CCCN21 | 0 | 0 | 33 | 0 | 0 | 0
O=C(/C=C\c1ccccc1)Nc1ccc2nn(-c3ccc(F)cc3)nc2c1 | - | - | - | - | - | 61
O=C(CCCOc1ccc(Cl)cc1Cl)Nc1ccc(S(=O)(=O)Nc2nccs2)cc1 | - | - | - | - | - | 0
CCOc1cc(/C=C2/C(=N)N3N=C(CC)SC3=NC2=O)ccc1OC(=O)c1cccc([N+](=O)[O-])c1 | - | - | - | - | - | 103
O=C(NCCCN1CCOCC1)NC12CC3CC(CC(C3)C1)C2 | 0 | 0 | 64 | 0 | 0 | 0
Cc1onc(-c2ccccc2Cl)c1C(=O)Nc1ccc(-n2nncc2C(C)(C)C)cc1 | 0 | 0 | 0 | 0 | 66 | 0
O=C(/C=C/c1ccc(F)cc1)NCc1ccccn1 | - | - | - | - | - | 0
CCOc1ccc(/C=N\NC(=O)c2ccc(Br)cc2)c(O)c1 | - | - | - | - | - | 102
O=C(Nc1ccc2nn(-c3ccc(F)cc3)nc2c1)c1cccc(Br)c1 | - | - | - | - | - | 57
CC1(C)C(=O)N(Cc2ccc([N+](=O)[O-])cc2)c2ccccc2N1C(=O)c1ccc(F)cc1 | - | - | - | - | - | 0
O=C(O)CCN1C(=O)c2ccccc2C1=O | 0 | 0 | 0 | 0 | 0 | 0
CCC1=NN(C(=O)c2ccc(OC)cc2)C(O)(c2ccncc2)C1 (stereo not drawn) | - | - | - | - | - | 104
O=C(CN1C(=O)/C(=C/c2ccccc2Cl)SC1=S)Nc1cccc(C(=O)O)c1 | - | - | - | - | - | 0
O=C(COc1ccc2ccccc2c1)Nc1cccc(Br)c1 | - | - | - | - | - | 70
COc1ccc(/C=C2\SC(=O)N(CCC(=O)N3CCOCC3)C2=O)cc1OC | - | - | - | - | - | 104
Cc1cc(C)c2nc3s/c(=C\c4cccc(Br)c4)c(=O)n3c2c1 | - | - | - | - | - | 0
CC1(C)C(=O)N(Cc2ccccc2)c2ccccc2N1C(=O)c1ccc([N+](=O)[O-])cc1 | - | - | - | - | - | 74
